According to PMC7819943, “Rice protein-binding microarrays: a tool to detect cis-acting elements near promoter regions in rice”:
Over roughly 68,000 sequences, “fluorescence intensity (a.u.)” has its median near 9,100; the highest 2% begin near 16,000. The list comes from a sample in which the highest values are over-represented; it also holds similar and randomly drawn sequences.

Target: OsWRKY34 (Oryza sativa, UniProt Q0JBA9 1-250)
Assay: protein-binding microarray (RPBM); PBS, 2% BSA, 51.3 ng/ul salmon testes DNA, 50 uM zinc acetate, 200 nM TF, 25 C, 1 h; high values mean tight binding
Conditions: protein: recombinant; tags: N-terminal polyhistidine and DsRed monomer fusion (pET32a); label: CyDye5-dUTP incorporated in the synthesized complementary strand; 3' TTTTT single-stranded linker to array surface; dsDNA, one strand shown
Outline: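 Binding signal is defined as the fluorescence intensity of each feature in arbitrary units, read on an Axon 4000B scanner. Transcription factors with N-terminal polyhistidine and DsRed fusions came from E. coli BL21-CodonPlus and were purified on Ni–NTA. They were incubated at 200 nM for 1 h at 25 °C on a custom Agilent array that had been made double-stranded with Cy5-dUTP, with 50 µM zinc acetate present, and the array was washed.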

OsWRKY34, sequence (Q0JBA9 entry or part of it): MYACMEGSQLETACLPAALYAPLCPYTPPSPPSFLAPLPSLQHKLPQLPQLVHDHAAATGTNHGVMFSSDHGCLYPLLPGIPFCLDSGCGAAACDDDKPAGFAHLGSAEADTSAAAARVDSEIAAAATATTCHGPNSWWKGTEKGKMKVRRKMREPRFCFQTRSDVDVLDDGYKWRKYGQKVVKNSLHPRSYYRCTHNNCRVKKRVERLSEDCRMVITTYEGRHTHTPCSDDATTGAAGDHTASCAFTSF

Sequence | binding signal
TTCACACACGAGTAATTGCAGCCTTGCTTTCTCGAAAAAACGGAGTCACCTAGTGCAG | 17100 fluorescence intensity (a.u.)
TGGAGCTGGTTTTTGGGTGGTGTTTTCTCTGTGATCGTGGCGGAGTCACCTAGTGCAG | 9760 fluorescence intensity (a.u.)
TTCCTCTACATTCTACGTCCGGTTGGATTTTGCATGCGATCGGAGTCACCTAGTGCAG | 8640 fluorescence intensity (a.u.)
TCAAAACGGCCCACTCGCCGCCCGCCACGTGTCCGACCCGCGGAGTCACCTAGTGCAG | 8920 fluorescence intensity (a.u.)
CTCTCTCTCTCTCTCTCTCTCTGCTGTTTTCTGTATCTGACGGAGTCACCTAGTGCAG | 10100 fluorescence intensity (a.u.)
TATCCGATCCATGGCGTTCTCTTGAGTCCAGAGAGTATTTCGGAGTCACCTAGTGCAG | 8460 fluorescence intensity (a.u.)
AGTCTTGAAGACTGAGGCAAAGTCTGTTATCTTAATCGATCGGAGTCACCTAGTGCAG | 9140 fluorescence intensity (a.u.)
TGACGCCGTTGACTTTTTATCTAATGTTTGACTATTCGTCCGGAGTCACCTAGTGCAG | 43500 fluorescence intensity (a.u.)
TGATGCCGTTGACTTTTTCTCATATGTTTGACCATTCGTCCGGAGTCACCTAGTGCAG | 44800 fluorescence intensity (a.u.)
GTTTTACATTTGTCCTAAATCAAACATATCTATCTTTGACCGGAGTCACCTAGTGCAG | 8180 fluorescence intensity (a.u.)
AAGGATATAAGGGTGGTTGAGGGGTAGAATAGGAAGAAATCGGAGTCACCTAGTGCAG | 9360 fluorescence intensity (a.u.)
TGTATGTGTGGTGTGTGTTCATGTGCATCCTGAATTTTACCGGAGTCACCTAGTGCAG | 14200 fluorescence intensity (a.u.)
CCATCATCTCTCGATCCATCTCCAGCAAGTTACCTATAAACGGAGTCACCTAGTGCAG | 9580 fluorescence intensity (a.u.)
GGGTGGGATTGGGATTGGGAAATGAATGAAGGGTTAGGATCGGAGTCACCTAGTGCAG | 16400 fluorescence intensity (a.u.)
GTGTCGGCGGAGGGGCGCGCGGCGGGGTCGGCGGAGGCGCCGGAGTCACCTAGTGCAG | 8590 fluorescence intensity (a.u.)
GCCTCGTCCACTCCACCACGCCGCCGAAAGCCGCAACTCTCGGAGTCACCTAGTGCAG | 9580 fluorescence intensity (a.u.)
TGATGTTACTTTGATTTGGGGTTTGATTTGGGAATATGCACGGAGTCACCTAGTGCAG | 13500 fluorescence intensity (a.u.)
GGTTCCAATTCGTCGCCTGATACTCCGATTCGAGTTCTTGCGGAGTCACCTAGTGCAG | 12700 fluorescence intensity (a.u.)
TATATTTTCTTCTTCGTCACGATCGATGGGATTTTTATTTCGGAGTCACCTAGTGCAG | 9040 fluorescence intensity (a.u.)
GTCGCCATCTTCCCATCCCCGCGCCGCCGTCCACCATGAGCGGAGTCACCTAGTGCAG | 17200 fluorescence intensity (a.u.)

Sequence | binding signal
TTGCTCTCCTCTCTGGATTGATGTGTTCGTTTGGCCATTCCGGAGTCACCTAGTGCAG | 8940 fluorescence intensity (a.u.)
CAACCTCTTGCTAACTTTCCTTTGAGTCTATCTCTCTCATCGGAGTCACCTAGTGCAG | 10700 fluorescence intensity (a.u.)
TTAAACTGTATACCGTCGCTCGCGTCGCGCGCCGTTGACGCGGAGTCACCTAGTGCAG | 9730 fluorescence intensity (a.u.)
ATGAACTTAGTTGTTTTTTTTTGGGTTTTACTTGCATAATCGGAGTCACCTAGTGCAG | 8220 fluorescence intensity (a.u.)
CCACACTCCTCGCTCGCCTGCCTCTCTGTTCTTAATTAGCCGGAGTCACCTAGTGCAG | 8750 fluorescence intensity (a.u.)
GTACATGCATTATCCATATCTCTAAATTTAGCAATCACTTCGGAGTCACCTAGTGCAG | 9480 fluorescence intensity (a.u.)
GCTTTTCTTTGTCCATCCATCTATCTTTTTCTCCATCTTTCGGAGTCACCTAGTGCAG | 8440 fluorescence intensity (a.u.)
CTCTCCCGGTCGCGCCGCCATCTCCTCTCCCAATCGCGCGCGGAGTCACCTAGTGCAG | 8860 fluorescence intensity (a.u.)
TAATGGAAAAAATTGTTTAAAAAAGGTCAAATAGTAAAAACGGAGTCACCTAGTGCAG | 58800 fluorescence intensity (a.u.)
ACTTTCTTTTTGGGCCTGAAACCACGACGGCCCTTTGTTCCGGAGTCACCTAGTGCAG | 8760 fluorescence intensity (a.u.)
TGTTTTATTTTTAGGATACTTCTACCTTTTTTCGCTTTGACGGAGTCACCTAGTGCAG | 9510 fluorescence intensity (a.u.)
AATATTTCCCTTTCCAATGTTCAGTCAGCCCATCAGACCGCGGAGTCACCTAGTGCAG | 8110 fluorescence intensity (a.u.)
GTACTCCCTCCGTTTCGAAATATTTAACACCGTTGACTTTCGGAGTCACCTAGTGCAG | 17400 fluorescence intensity (a.u.)
CTCGCTTCTTCTTCCTTCTTTCCGTCCTCGCCGCCCCGCGCGGAGTCACCTAGTGCAG | 8470 fluorescence intensity (a.u.)
TTTTCAATTTTCTGGTTGAGTAGGGGTTCGGAATTTTCTTCGGAGTCACCTAGTGCAG | 10600 fluorescence intensity (a.u.)
ATCTATCACCATCTCTCCTTGATCTTGTGCACCTTACAAACGGAGTCACCTAGTGCAG | 16800 fluorescence intensity (a.u.)
TAGTTTCTTGTTTTCAGTTTTTTTTTCTTGTCATTTTTTTCGGAGTCACCTAGTGCAG | 19500 fluorescence intensity (a.u.)
GCCTGTTTCTCCTTCGGCTGATGATATCTGTGCTGTTTTTCGGAGTCACCTAGTGCAG | 8550 fluorescence intensity (a.u.)
ACCTGTAAACTACCGTTGGATAAAAAATAAACGTATGAGACGGAGTCACCTAGTGCAG | 63600 fluorescence intensity (a.u.)
TTGACACCGTTAACTTTTTAGCATATGTTTGACCGTTCATCGGAGTCACCTAGTGCAG | 9610 fluorescence intensity (a.u.)

Sequence | binding signal
GTCCTATCGCGTAGCCCACACTCCACCCTATCGCGCCTTCCGGAGTCACCTAGTGCAG | 11500 fluorescence intensity (a.u.)
CTATTCTTGTGCATTCTGTTTTTTATCGTACATGCTACAGCGGAGTCACCTAGTGCAG | 11800 fluorescence intensity (a.u.)
CTCCGTCGCCACTCACACCCATGGCCTTGACCGCTACTAGCGGAGTCACCTAGTGCAG | 9550 fluorescence intensity (a.u.)
TCTGCCTTGAAGTGGTACCGTGGGTGGGAGGGTAGTTATGCGGAGTCACCTAGTGCAG | 11500 fluorescence intensity (a.u.)
TGGGAGTGTTGTTATTCTCGTGCGCGTTGTGGTTAGTGGGCGGAGTCACCTAGTGCAG | 9630 fluorescence intensity (a.u.)
GCGAACCGCGAATACAATAGCCGGCGCCCCGCGCGTACACCGGAGTCACCTAGTGCAG | 8070 fluorescence intensity (a.u.)
AGCCAGTTTTCTCCACCCTCGTTTTCCGCGCACATGTTTTCGGAGTCACCTAGTGCAG | 17600 fluorescence intensity (a.u.)
ATTTCGGATTTGTATGTATTGTGTTTTTTTAAAAAAAATTCGGAGTCACCTAGTGCAG | 9880 fluorescence intensity (a.u.)
TCTACGCCGCCGGCGGCGGCGGCGGCGGCAACTGCGGCGCCGGAGTCACCTAGTGCAG | 47800 fluorescence intensity (a.u.)
GGTGTGATATATCTGGTTTTGTGGTTCGGTGGGGTAATTCCGGAGTCACCTAGTGCAG | 22000 fluorescence intensity (a.u.)
TTAAATATTTGAGGGGTCGATATTTCTGGTATTGGTATTACGGAGTCACCTAGTGCAG | 10500 fluorescence intensity (a.u.)
CGCATCTCGTTTTCTCTTTATTTGTTTCTTCTTTCGCTTTCGGAGTCACCTAGTGCAG | 13800 fluorescence intensity (a.u.)
TCCGTCGTCTTCCTTTACTGGTTCTATGTCTTCTCAGTAACGGAGTCACCTAGTGCAG | 10800 fluorescence intensity (a.u.)
TCCCCATCTCCGCCGCAGCCCTCGTCGTCGTCCTCGTCCTCGGAGTCACCTAGTGCAG | 18900 fluorescence intensity (a.u.)
TCATTTCTGTGTGTGTTTTGGAGGTGGGTGAGGGTCTGTTCGGAGTCACCTAGTGCAG | 9920 fluorescence intensity (a.u.)
TACTCCCTCCGTATTTTAATGTATGACGCCGTTGACTTTTCGGAGTCACCTAGTGCAG | 13900 fluorescence intensity (a.u.)
AACACCACGCCGCGCGCTCCACGGCAACGCAACGCAGGAACGGAGTCACCTAGTGCAG | 8720 fluorescence intensity (a.u.)
CGAGTCGAGCTTTTCTTTCTTTGGTTGGTTGGTTGGTGTTCGGAGTCACCTAGTGCAG | 19600 fluorescence intensity (a.u.)
AGCGTTGACCATACTTAAATCACAGTTTTCTTTTCTTTTTCGGAGTCACCTAGTGCAG | 21800 fluorescence intensity (a.u.)
